Measured values taken from PubChem BioAssay (NCI).
Compounds without any hit were thinned out: in the full panel of roughly 83,000, 20% have a hit.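 Method: cells in 96-well plates; compound added at one concentration; 48 h incubation; percent growth measured; values under 10 scored active.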 Unmarked numbers belong to inactive results. Activity calls are given as the source filed them.

Tested on: UACC-257 melanoma
Experiment: NCI-60 one-dose screen, 48 h (100 = growth as untreated, 0 = no growth, -100 = all killed)
Conditions: 10 µM unless noted

Q: With O=c1oc2c(cnc3ccccc32)cc1-c1cccc(Cl)c1 as the compound, how does the growth read?
A: 101%

Q: With CCOC(=O)c1c(C)nc2c(c1N)C(=O)C(=O)N2Cc1ccc(OC)cc1 as the compound, how does the growth read?
A: 76.2%

Q: How did the growth turn out when CCNC(=O)N1CCc2c(Br)c3c(c(OC)c2C1Cc1ccc(OC)cc1)OCO3 (stereo not given) was run?
A: 65.4%

Q: For COc1cc2c(c(OC)c1OC)CCC(c1cccc(C(=O)Nc3ccc(Br)cc3)c1)O2 (stereo not given), which growth is on record?
A: 75.6%

Q: How did the growth turn out when OC1CSSC1Cn1cnc2c(Nc3ccc(OCc4cccc(F)c4)c(Cl)c3)ncnc21 (stereo not given) was run?
A: 26.6%

Q: How did the growth turn out when Cc1ccc(OCCOCCOCCOc2ccc(C)n(O)c2=S)c(=S)n1O was run?
A: 68.4%

Q: For C=CN(C(=O)N1CCN(c2cc3c(cc2F)c(=O)c(C(=O)O)cn3C2CC2)CC1)c1nc(-c2ccc(Cl)cc2)cs1, which growth is on record?
A: 87.6%

Q: With C#CCOc1cccc(Nc2ncnc3cc(NC(=O)CCl)ccc23)c1 as the compound, how does the growth read?
A: -43.3% (active)

Q: Which growth does the source give for Cc1nc2ccccc2c(/C=C/c2ccc(F)cc2)c1C(=O)/C=C/c1ccccc1 here?
A: 7.87% (active)

Q: With COc1cc(/C=C/C(=O)N2CCN(C(=O)c3cc(OC)c(OC)c(OC)c3)CC2)ccc1OCCCOc1cc2c(cc1OC)C(=O)N1CCC[C@H]1C=N2 as the compound, how does the growth read?
A: -11.7% (active)

Q: How did the growth turn out when O=C(NC1CCC(Br)CC1)C1CCCC(S(=O)(=O)NC2CCCCC2)C1 (stereo not given) was run?
A: -6.91% [25 µM] (active)

Q: For COc1cc(/C=C/c2cn[nH]c2-c2ccc(C)cc2)cc(OC)c1OC, which growth is on record?
A: 39.5%

Q: How did the growth turn out when COc1ccc(C/C(C)=C(\c2ccc(Cl)cc2)c2ccc(OCCN3CCCC3)cc2)cc1 was run?
A: 93.5%

Q: How did the growth turn out when CN(C)Cc1ccc(NC(=O)c2cncc(C#Cc3cnc(N)c4ncccc34)c2)cc1C(F)(F)F was run?
A: 36.9%

Q: COC(=O)c1c(C)nc(C)c2c1C(=O)C=C(NCc1ccccc1)C2=O was tested. Which growth did it give?
A: 104%

Q: N#CSc1c[nH]c2ccc(/C=C/C(=O)/C=C(O)/C=C/c3ccc4[nH]cc(SC#N)c4c3)cc12 was tested. Which growth did it give?
A: 25.9%

Q: With Cc1ccc(-c2nc(SCC(=O)N3CCN(c4cc5c(cc4F)c(=O)c(C(=O)O)cn5C4CC4)CC3)nc(Cl)c2C#N)cc1 as the compound, how does the growth read?
A: 99.3%

Q: Which growth does the source give for COC(=O)/C=C1/SC(=NCc2ccccc2)N(CCc2c[nH]c3ccccc23)C1=O here?
A: 81.6%

Q: With C=C(C)[C@@H]1CC[C@]2(C(=O)N3CCN(C)CC3)CC[C@]3(C)[C@H](CC[C@@H]4[C@@](C)(CCC(=O)O)[C@H](C(=C)C)CC[C@]43C)[C@@H]12 as the compound, how does the growth read?
A: 83.5%

Q: Nc1[nH]nc2nc(-c3ccccc3)n3c4ccccc4nc3c12 was tested. Which growth did it give?
A: 105%

Q: CN1CCOCCN(C)Cc2ccc3ccc(cc3c2)CN(C)CCOCCN(C)Cc2ccc3ccc(cc3c2)C1 was tested. Which growth did it give?
A: 110%

Q: How did the growth turn out when COc1ccc(/C=N/Nc2c3ccccc3nc3ccccc23)cc1 was run?
A: 103%

Q: How did the growth turn out when C=C1C(=O)O[C@H]2[C@H]1CC/C(CNC(=O)Cc1c[nH]c3ccccc13)=C\CC[C@@]1(C)O[C@@H]21 was run?
A: 5.96% (active)

Q: How did the growth turn out when COc1ccc2c(c1)CC[C@@H]1[C@@H]2CC[C@]2(C)c3c(cc(C#N)c4c3sc3ccccc34)C[C@@H]12 was run?
A: 99.9%

Q: O=C(c1c[nH]c2ccccc12)c1n[nH]c(=S)n1-c1ccc([N+](=O)[O-])cc1 was tested. Which growth did it give?
A: 99%

Q: Cc1c2cnccc2c(C)c2c1c1cc(CO)ccc1n2C was tested. Which growth did it give?
A: -52.7% (active)

Q: For COc1cc(-c2nccc3[nH]c(-c4cccc5[nH]ccc45)nc23)cc(OC)c1OC, which growth is on record?
A: 58.7%

Q: Which growth does the source give for Clc1ccc(-c2nc(C(Cl)Cl)nc3cc(-c4ccccc4)nn23)cc1 here?
A: 52.5%

Q: How did the growth turn out when CC1=Nc2cnc(Nc3ccc(N4CCCCC4)cc3)nc2Nc2ccccc21 was run?
A: 93.8%

Q: How did the growth turn out when CN(C)c1ccc([C@@H](C(=O)Nc2cccc([N+](=O)[O-])c2)N(C(=O)c2cc3ccccc3[nH]2)c2cccc([N+](=O)[O-])c2)cc1 was run?
A: 93.4%

Q: How did the growth turn out when O=C(CSc1nnnn1-c1ccccc1)Nc1ccc(Oc2ccccc2)cc1 was run?
A: 96.2%

Q: How did the growth turn out when COc1cc(/C=C/C(=O)c2cccc(-n3cc(-c4ccc(Cl)cc4)[nH]c3=O)c2)ccc1O was run?
A: 68%

Q: Which growth does the source give for Oc1c(CN2CCC(N3CCOCC3)CC2)cc(Cc2cc(CN3CCC(N4CCOCC4)CC3)c(O)c3ncccc23)c2cccnc12 here?
A: 64.5%

Q: For c1ccc2cc(Cn3cc(CSc4nc5ccccc5s4)nn3)ccc2c1, which growth is on record?
A: 99.9%

Q: Which growth does the source give for CN(C)Cc1cc(C(C)(C)C)cc(Br)c1O here?
A: 119%

Q: For CCN(CC)CCOc1ccc(/C(=C(\C)Cc2ccc(OC)cc2)c2ccc(OC(=O)NCc3ccccc3)cc2)cc1, which growth is on record?
A: 38.2%

Q: For C=C1C(=O)O[C@H]2[C@H]1CC/C(COC(=O)NCc1ccc(Cn3c(=O)sn(-c4ccc(I)cc4)c3=O)cc1)=C\CC[C@@]1(C)O[C@@H]21, which growth is on record?
A: 75.7%

Q: With O=c1oc2ccccc2cc1-c1nn(-c2ccccc2)cc1-c1nn[nH]n1 as the compound, how does the growth read?
A: 100%

Q: O=c1oc2c(cc1-c1ccccc1)c(=O)[nH]c1ccccc12 was tested. Which growth did it give?
A: 100%

Q: How did the growth turn out when CC1=C(Cl)C(=O)c2cc(C)ccc2C1=O was run?
A: 106%
